Laboratory results taken from publication PMC7862700, “An all-to-all approach to the identification of sequence-specific readers for epigenetic DNA modifications on cytosine”.

Legend:
Assay in all cases: DAPPL (digital affinity profiling via proximity ligation, sequencing); 10 mM Tris-HCl pH 7.5, 50 mM NaCl, 1 mM DTT, 4% glycerol, room temperature, 30 min; GST-TFs on glutathione beads, 16-mer random dsDNA library, 0.1% formaldehyde crosslink after washing; high values mean tight binding
Conditions in all cases: protein: recombinant; tags: N-terminal GST; dsDNA, one strand shown
[1] = molecular target: T1, ERF (Homo sapiens, UniProt P50548 1-548)
T1 sequence: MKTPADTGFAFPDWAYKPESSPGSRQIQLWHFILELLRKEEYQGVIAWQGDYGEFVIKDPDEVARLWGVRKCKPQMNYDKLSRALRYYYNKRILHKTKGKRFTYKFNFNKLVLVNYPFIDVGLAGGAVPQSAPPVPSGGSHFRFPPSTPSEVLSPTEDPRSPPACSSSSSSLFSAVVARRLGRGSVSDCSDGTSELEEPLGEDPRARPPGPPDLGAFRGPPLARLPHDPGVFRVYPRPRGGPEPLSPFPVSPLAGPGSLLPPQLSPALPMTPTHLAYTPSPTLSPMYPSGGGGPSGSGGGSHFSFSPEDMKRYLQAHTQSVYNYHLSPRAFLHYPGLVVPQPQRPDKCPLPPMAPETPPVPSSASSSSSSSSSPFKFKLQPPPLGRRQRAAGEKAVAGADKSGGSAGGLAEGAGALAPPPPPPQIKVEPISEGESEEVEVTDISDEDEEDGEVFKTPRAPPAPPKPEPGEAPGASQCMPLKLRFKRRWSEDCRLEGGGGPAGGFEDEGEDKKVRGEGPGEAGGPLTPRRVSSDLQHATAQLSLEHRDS
In short: (§1)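 Binding signal is defined as a hexamer's read frequency for one factor over its frequency for the tag-only sample. To obtain reads, GST-fused human transcription factors were expressed in yeast, captured on glutathione beads, barcoded with DNA and pooled with that sample. Pools met 200 nmole of a 16-mer random double-stranded DNA library in Tris/NaCl/DTT/glycerol buffer for 30 min at room temperature before washing, 0.1% formaldehyde crosslinking, proximity ligation (BsaI/T4 ligase, 1 h, 37 °C), PCR and Illumina NextSeq500 sequencing.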

[2] = molecular target: T2, ETV3L (Homo sapiens, UniProt Q6ZN32 1-361)
T2 sequence: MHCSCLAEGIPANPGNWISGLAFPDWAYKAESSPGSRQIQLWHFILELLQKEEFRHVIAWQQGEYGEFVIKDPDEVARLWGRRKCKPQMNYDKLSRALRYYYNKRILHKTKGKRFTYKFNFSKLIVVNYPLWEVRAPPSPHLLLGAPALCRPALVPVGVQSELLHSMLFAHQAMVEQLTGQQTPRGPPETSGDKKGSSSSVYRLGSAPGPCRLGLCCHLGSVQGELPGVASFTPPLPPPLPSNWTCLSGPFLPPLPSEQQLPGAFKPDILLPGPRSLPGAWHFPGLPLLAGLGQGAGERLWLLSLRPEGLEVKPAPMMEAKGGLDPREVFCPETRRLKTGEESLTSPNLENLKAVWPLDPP
In short: as §1

[3] = molecular target: T3, ETS2 (Homo sapiens, UniProt P15036 1-469)
T3 sequence: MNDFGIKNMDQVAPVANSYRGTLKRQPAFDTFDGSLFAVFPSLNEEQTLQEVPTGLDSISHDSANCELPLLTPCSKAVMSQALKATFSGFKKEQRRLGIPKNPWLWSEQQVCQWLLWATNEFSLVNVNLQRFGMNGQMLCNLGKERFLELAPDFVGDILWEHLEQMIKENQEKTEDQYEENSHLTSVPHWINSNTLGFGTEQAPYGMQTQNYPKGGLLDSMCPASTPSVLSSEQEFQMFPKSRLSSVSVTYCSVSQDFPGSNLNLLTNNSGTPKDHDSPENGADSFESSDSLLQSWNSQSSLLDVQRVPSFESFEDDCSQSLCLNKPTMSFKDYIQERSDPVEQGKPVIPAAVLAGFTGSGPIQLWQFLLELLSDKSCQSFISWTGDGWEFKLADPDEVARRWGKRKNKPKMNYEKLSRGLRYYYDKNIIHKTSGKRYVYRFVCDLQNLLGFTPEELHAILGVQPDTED
In short: as §1

[4] = molecular target: T4, SPDEF (Homo sapiens, UniProt O95238 1-335)
T4 sequence: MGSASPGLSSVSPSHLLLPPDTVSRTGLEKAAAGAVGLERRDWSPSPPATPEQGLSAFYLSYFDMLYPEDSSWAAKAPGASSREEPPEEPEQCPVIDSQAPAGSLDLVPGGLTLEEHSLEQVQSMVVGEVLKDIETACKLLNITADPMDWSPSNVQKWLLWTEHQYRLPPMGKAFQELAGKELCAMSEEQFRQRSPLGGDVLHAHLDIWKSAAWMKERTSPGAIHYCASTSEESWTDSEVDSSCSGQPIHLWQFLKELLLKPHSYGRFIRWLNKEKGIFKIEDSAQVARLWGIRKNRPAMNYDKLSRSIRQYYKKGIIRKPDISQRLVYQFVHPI
In short: as §1

[5] = molecular target: T5, ETV7 (Homo sapiens, UniProt Q9Y603 1-341)
T5 sequence: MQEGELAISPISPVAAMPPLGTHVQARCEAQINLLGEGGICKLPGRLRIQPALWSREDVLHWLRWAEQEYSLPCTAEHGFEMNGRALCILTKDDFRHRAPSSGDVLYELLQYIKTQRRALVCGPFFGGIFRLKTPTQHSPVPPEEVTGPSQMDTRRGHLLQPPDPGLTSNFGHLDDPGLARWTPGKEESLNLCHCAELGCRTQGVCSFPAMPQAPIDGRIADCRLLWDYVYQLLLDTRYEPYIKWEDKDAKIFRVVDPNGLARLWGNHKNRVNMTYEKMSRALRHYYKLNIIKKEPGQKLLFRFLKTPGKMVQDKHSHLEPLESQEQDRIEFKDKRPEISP
In short: as §1

[6] = molecular target: T6, ELF5 (Homo sapiens, UniProt Q9UKW6-2 1-255)
T6 sequence: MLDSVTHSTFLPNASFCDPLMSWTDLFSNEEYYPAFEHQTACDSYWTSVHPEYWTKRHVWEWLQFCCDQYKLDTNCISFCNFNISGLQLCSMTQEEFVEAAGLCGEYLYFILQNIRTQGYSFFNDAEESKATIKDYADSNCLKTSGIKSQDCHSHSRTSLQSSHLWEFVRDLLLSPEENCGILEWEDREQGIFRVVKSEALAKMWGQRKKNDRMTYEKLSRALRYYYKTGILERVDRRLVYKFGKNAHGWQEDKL
In short: as §1

[7] = molecular target: T7, ETV3 (Homo sapiens, UniProt P41162-2 1-143)
T7 sequence: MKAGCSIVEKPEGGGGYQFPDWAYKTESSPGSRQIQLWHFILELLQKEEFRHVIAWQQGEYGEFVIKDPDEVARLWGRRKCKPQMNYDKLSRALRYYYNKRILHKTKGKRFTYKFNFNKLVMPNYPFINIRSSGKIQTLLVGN
In short: as §1

[8] = molecular target: ETV6 (Homo sapiens, UniProt P41212 1-452)
In short: as §1

Chain of ETV6 (P41212 whole entry): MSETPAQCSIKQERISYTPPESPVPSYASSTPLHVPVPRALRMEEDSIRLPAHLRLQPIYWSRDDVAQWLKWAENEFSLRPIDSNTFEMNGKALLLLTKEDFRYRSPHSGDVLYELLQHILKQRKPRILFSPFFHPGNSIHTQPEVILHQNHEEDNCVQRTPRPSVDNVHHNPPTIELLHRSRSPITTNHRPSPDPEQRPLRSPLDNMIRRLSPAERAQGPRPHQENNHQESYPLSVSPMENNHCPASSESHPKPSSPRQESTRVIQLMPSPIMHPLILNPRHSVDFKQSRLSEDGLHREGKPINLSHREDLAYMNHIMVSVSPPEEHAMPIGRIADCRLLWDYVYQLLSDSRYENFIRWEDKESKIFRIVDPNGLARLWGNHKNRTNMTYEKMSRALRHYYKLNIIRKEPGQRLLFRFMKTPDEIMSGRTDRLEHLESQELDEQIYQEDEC

Row | Sequence | binding signal [1] | binding signal [2] | binding signal [3] | binding signal [4] | binding signal [5] | binding signal [6] | binding signal [7] | binding signal [8]
1 | TCTAGC | 1.35 fold enrichment (6-mer frequency, TF over GST control) | 1.27 fold enrichment (6-mer frequency, TF over GST control) | 1.3 fold enrichment (6-mer frequency, TF over GST control) | 1.22 fold enrichment (6-mer frequency, TF over GST control) | 1.36 fold enrichment (6-mer frequency, TF over GST control) | 1.21 fold enrichment (6-mer frequency, TF over GST control) | 1.32 fold enrichment (6-mer frequency, TF over GST control) | 1.22 fold enrichment (6-mer frequency, TF over GST control)
2 | TAACCC | 1.17 fold enrichment (6-mer frequency, TF over GST control) | 1.22 fold enrichment (6-mer frequency, TF over GST control) | 1.26 fold enrichment (6-mer frequency, TF over GST control) | 1.32 fold enrichment (6-mer frequency, TF over GST control) | 1.31 fold enrichment (6-mer frequency, TF over GST control) | 1.3 fold enrichment (6-mer frequency, TF over GST control) | 1.26 fold enrichment (6-mer frequency, TF over GST control) | 1.3 fold enrichment (6-mer frequency, TF over GST control)
3 | GCTCAC | 1.58 fold enrichment (6-mer frequency, TF over GST control) | 1.57 fold enrichment (6-mer frequency, TF over GST control) | 1.43 fold enrichment (6-mer frequency, TF over GST control) | 1.42 fold enrichment (6-mer frequency, TF over GST control) | 1.4 fold enrichment (6-mer frequency, TF over GST control) | 1.49 fold enrichment (6-mer frequency, TF over GST control) | 1.47 fold enrichment (6-mer frequency, TF over GST control) | 1.45 fold enrichment (6-mer frequency, TF over GST control)
4 | CGTATT | 1.08 fold enrichment (6-mer frequency, TF over GST control) | 1.09 fold enrichment (6-mer frequency, TF over GST control) | 1.18 fold enrichment (6-mer frequency, TF over GST control) | 1.16 fold enrichment (6-mer frequency, TF over GST control) | 1.07 fold enrichment (6-mer frequency, TF over GST control) | 1.14 fold enrichment (6-mer frequency, TF over GST control) | 1.16 fold enrichment (6-mer frequency, TF over GST control) | 1.22 fold enrichment (6-mer frequency, TF over GST control)
5 | CACGTT | 1.36 fold enrichment (6-mer frequency, TF over GST control) | 1.21 fold enrichment (6-mer frequency, TF over GST control) | 1.3 fold enrichment (6-mer frequency, TF over GST control) | 1.18 fold enrichment (6-mer frequency, TF over GST control) | 1.35 fold enrichment (6-mer frequency, TF over GST control) | 1.12 fold enrichment (6-mer frequency, TF over GST control) | 1.19 fold enrichment (6-mer frequency, TF over GST control) | 1.27 fold enrichment (6-mer frequency, TF over GST control)
6 | TTGACA | 1.46 fold enrichment (6-mer frequency, TF over GST control) | 1.37 fold enrichment (6-mer frequency, TF over GST control) | 1.4 fold enrichment (6-mer frequency, TF over GST control) | 1.3 fold enrichment (6-mer frequency, TF over GST control) | 1.44 fold enrichment (6-mer frequency, TF over GST control) | 1.29 fold enrichment (6-mer frequency, TF over GST control) | 1.26 fold enrichment (6-mer frequency, TF over GST control) | 1.32 fold enrichment (6-mer frequency, TF over GST control)
7 | ATTTCT | 1.35 fold enrichment (6-mer frequency, TF over GST control) | 1.49 fold enrichment (6-mer frequency, TF over GST control) | 1.54 fold enrichment (6-mer frequency, TF over GST control) | 1.4 fold enrichment (6-mer frequency, TF over GST control) | 1.47 fold enrichment (6-mer frequency, TF over GST control) | 1.5 fold enrichment (6-mer frequency, TF over GST control) | 1.42 fold enrichment (6-mer frequency, TF over GST control) | 1.39 fold enrichment (6-mer frequency, TF over GST control)
8 | TGCTAT | 1.33 fold enrichment (6-mer frequency, TF over GST control) | 1.4 fold enrichment (6-mer frequency, TF over GST control) | 1.52 fold enrichment (6-mer frequency, TF over GST control) | 1.48 fold enrichment (6-mer frequency, TF over GST control) | 1.43 fold enrichment (6-mer frequency, TF over GST control) | 1.33 fold enrichment (6-mer frequency, TF over GST control) | 1.45 fold enrichment (6-mer frequency, TF over GST control) | 1.38 fold enrichment (6-mer frequency, TF over GST control)
9 | TGAATA | 1.16 fold enrichment (6-mer frequency, TF over GST control) | 1.11 fold enrichment (6-mer frequency, TF over GST control) | 1.05 fold enrichment (6-mer frequency, TF over GST control) | 1.09 fold enrichment (6-mer frequency, TF over GST control) | 1.05 fold enrichment (6-mer frequency, TF over GST control) | 1.07 fold enrichment (6-mer frequency, TF over GST control) | 1.14 fold enrichment (6-mer frequency, TF over GST control) | 1.08 fold enrichment (6-mer frequency, TF over GST control)
